Screening results deposited in PubChem by several laboratories.
HDAC3 inhib – human HDAC3 inhibition | recombinant HDAC3, fluorogenic peptide/trypsin coupled, fluorescence | 0.15% of 320,000 active | inhibition, % at 8.3 µM; in the data active = inhibition above about 26%, passing the limit was not always enough; inconclusive = no clear call, values can overlap the other calls
Target sequence (O15379 whole entry, looked up): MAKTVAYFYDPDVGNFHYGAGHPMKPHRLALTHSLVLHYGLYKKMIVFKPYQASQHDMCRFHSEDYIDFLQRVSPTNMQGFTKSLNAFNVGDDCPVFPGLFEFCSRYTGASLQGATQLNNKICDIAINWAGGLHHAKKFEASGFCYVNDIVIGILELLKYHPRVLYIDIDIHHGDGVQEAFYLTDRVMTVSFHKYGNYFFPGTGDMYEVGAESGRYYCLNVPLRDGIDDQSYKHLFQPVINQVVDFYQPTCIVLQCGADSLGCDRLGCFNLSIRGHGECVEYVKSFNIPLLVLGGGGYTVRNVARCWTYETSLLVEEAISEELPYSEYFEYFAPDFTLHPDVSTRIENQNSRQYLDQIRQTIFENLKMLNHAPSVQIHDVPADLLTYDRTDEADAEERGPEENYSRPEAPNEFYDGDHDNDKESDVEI
IDE cell activ – activators of human insulin-degrading enzyme in cells; P14735; HEK cells, FAbeta-B cleavage, fluorescence polarization; 0% vehicle, 100% cell-free pure enzyme wells; activation, % at 5.96 µM; 0.073% of 340,000 active; AID 493087;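 active = activation above the mean of all tested compounds plus 3 SD, set per screening campaign, cut at about 17% in these data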
Mot1-301 SUMO – blocks SUMOylation pathway, rescuing yeast Mot1-301 growth; S. cerevisiae Mot1-301 growth rescue, ATP luminescence, 38.5C; percent above DMSO median, 100 means doubled; growth rescue, % at 18.8 µM; 1% of 320,000 active; AID 2716;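 active = every valid replicate shows activation above 250% relative to neutral control wells; inactive = the rest, any valid replicate at or below 250%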;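 also: OY570 slx delta 5 strain wells were the positive control but not used for scaling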
IDE cell inh – inhibits human insulin-degrading enzyme in HEK cells; P14735; FAbetaB cleavage, fluorescence polarization; inhibition, % at 5.59 µM; 0.41% of 320,000 active; AID 434962;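 active = percent inhibition above the average of all tested compounds plus 3 SD, set per screening campaign, cut at about 16% in these data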;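 also: IDE supplied by intact live HEK cells; FP after avidin binding of uncleaved biotin substrate so inhibition keeps polarization high; 0% = DMSO wells and 100% = 60 µM reference IDE inhibitor Ii1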
LANA-H2A inh – blocks KSHV LANA binding to histone H2A/H2B | Q9QR71 | cell-free LANA-H2A/H2B peptide, fluorescence polarization | inhibition, % (test concentration not listed) | 0.6% of 320,000 active | AID 2629; in the data active = inhibition mostly above about 10%, no sharp cut-off; inactive = mostly below about 6.7%
Active calls of the source: *; i = inactive; ? = inconclusive; . = no result given; ! = a repeat was not active. A selection: hits, their analogues and other compounds. The true share with any hit is near 2.1%.

SMILES | HDAC3 inhib | IDE cell activ | Mot1-301 SUMO | IDE cell inh | LANA-H2A inh
CNC(=O)c1c[nH]n2c(=O)c(Cc3ccccc3F)c(C)nc12 | -3 | 4 | -3 | 3 | -4
CC(=O)Nc1ccc(Nc2c3c4c(cccc4n(C)c2=O)C(=O)c2ccccc2-3)cc1 | 11 | 6 | -6 | 3 | 22
OCCN(CCO)c1nc(N2CCCCC2)c2nc(N(CCO)CCO)nc(N3CCCCC3)c2n1 | . | 17 | -18 | -6 | 79*
Cc1ccccc1NC(=O)CSc1n[nH]c(-c2ccco2)n1 | -7 | -4 | -7 | 13 | 16*
COC(=O)NC(=S)N1CCOCC1 | -4 | 5 | 1 | 4 | 6
CC1C=CC=CC=CC=CC=CC=CC=CC(OC2OC(C)C(O)C(N)C2O)CC2OC(O)(CC(O)CC(O)C(O)CCC(O)CC(O)CC(=O)OC(C)C(C)C1O)CC(O)C2C(=O)O (stereo not given) | . | 7 | . | . | .
CCN(CC(=O)Nc1ccc(NC(C)=O)cc1)C(=O)c1cc(CN2C(=O)c3ccccc3C2=O)ccc1OC | 3 | 18* | 3 | 4 | 1
COc1ccc(NC(=O)CCc2ccccc2)cc1NC(=O)c1ccco1 | 1 | 2 | -8 | -4 | 28*
COc1nc(Nc2ccc(O)cc2)nc(OC(C(F)(F)F)C(F)(F)F)n1 | 14 | 6 | 1 | -1 | 0
COc1cccc(N(CC(=O)NCC2CCCO2)C(=O)CCC(=O)Nc2nccs2)c1 (stereo not given) | 2 | 5 | -10 | 3 | 29*
CC(C)C(c1nnnn1C1CCCCC1)N1CCOCC1 (stereo not given) | 1 | 6 | 19 | -2 | 19*
O=C(COc1ccc2c(c1)oc(=O)c1ccccc12)NCC1CCC(C(=O)O)CC1 (stereo not given) | -37 | 1 | 620* | -3 | -4
CC(Oc1ccc(C#N)cc1)C(=O)Nc1ccc(-n2cnnn2)cc1 (stereo not given) | . | 8 | . | . | .
CCc1ccccc1NC(=O)N[C@@H](C)C(=O)O | -6 | 3 | 118 | 1 | 0
O=C(O)c1ccccc1-c1ccccc1C(=O)Nc1ccc(F)cc1 | -2 | 4 | 26 | 0 | -2
COc1ccccc1N1CCN(CCCCN2C(=O)C3CCCN3C2=O)CC1 (stereo not given) | . | -6 | . | . | .
CC(C)C(NC(=O)c1ccccc1)C(=O)NC1CCCc2ccccc21 (stereo not given) | 7 | 2 | -1 | 2 | -347
CCC(C)c1ccc(O)c(NC(=O)c2cccnc2)c1 (stereo not given) | -1 | -3 | 390* | 0 | -1
COc1ccc(O)c(C(=O)c2cnn(C(=O)c3cccc(N(C)C)c3)c2)c1 | 30* | -3 | 229 | 4 | -2
COc1cc(CNC2CCCC2)cc(OC)c1OC | -3 | 18* | 73 | -2 | -4
CC(=O)c1ccc(NC(=O)c2cc(CC(C)C)nc3ccccc23)cc1 | 0 | 1 | -17 | . | -1
Cc1ccc(NS(=O)(=O)c2ccc(NS(=O)(=O)c3cccs3)cc2)cc1 | 1 | 4 | 302* | 0 | -1
CCSc1nnc(-c2sc3nnc(-c4ccccc4)c(-c4ccccc4)c3c2N)o1 | 2 | -72 | 39 | 21* | 2
COc1cc(NC(=O)NCC2CCN(Cc3ccccc3F)CC2)cc(OC)c1 | 1 | -1 | -2 | . | 0
O=C(Oc1ccc(-c2nnco2)cc1)c1ccco1 | 63* | 7 | 8 | 2 | 0
SMILES | HDAC3 inhib | IDE cell activ | Mot1-301 SUMO | IDE cell inh | LANA-H2A inh
CCc1ccc(C(=O)C(C)OC(=O)Cc2n[nH]c(=O)c3ccccc23)cc1 (stereo not given) | 4 | 3 | -20 | -3 | -4
O=C(CCCN1CCC(O)(c2ccc(Cl)cc2)CC1)c1ccc(F)cc1 | 4 | 10 | 588*! | 2 | -8
CCn1c(SCC(=O)OCc2ccccc2)nc2c1c(=O)n(C)c(=O)n2C | 32* | 3 | -1 | 1 | -2
CCn1c(SCC(=O)NC2CCCCC2)nnc1-c1cccs1 | -2 | 3 | 52 | 8 | -8
CN(CCO)c1cnccn1 | -1 | 0 | 580* | -5 | 14*
C[C@@]12CCC=C[C@H]1[C@H](c1ccc(F)c(/C=C/c3ccccc3)c1)N(Cc1ccccc1)C2=O | 31* | 2 | 3 | 3 | -4
CC(=O)SC(C[N+](=O)[O-])c1cn(C(C)=O)c2ccccc12 (stereo not given) | 3 | -11 | 404* | 6 | 5
COc1ccc(NC(=O)CCS(=O)(=O)c2ccccc2)c(OC)c1 | 2 | 1 | -9 | 6 | 7
CCN(CC(=O)Nc1ccc2c(c1)OCCO2)C(=O)C1CCCCC1 | 1 | -1 | -10 | 4 | -4
Cc1ccccc1C(=O)Nc1c2c(nn1C(C)(C)C)CS(=O)(=O)C2 | -3 | 3 | 1 | -2 | 6
CSc1nc(-c2ccco2)nn1C(=O)c1ccco1 | 72* | 4 | -3 | 0 | -5
COc1ccc(N(CC(=O)Nc2cc(C)ccc2C)S(=O)(=O)c2c(C)noc2C)cc1 | 3 | 6 | -23 | 0 | 4
O=C(c1ccc(CS(=O)(=O)c2ccc(Br)cc2)o1)N1CCN(c2ccccn2)CC1 | 5 | -1 | 6 | 0 | 8
O=C(COC(=O)c1cncc(Br)c1)NC12CC3CC(CC(C3)C1)C2 | -7 | . | -13 | 9 | 20*
O=C(Cn1cncn1)NCc1ccccc1Br | 1 | -3 | -6 | -3 | 1
CCC(=O)NNC(=O)CSc1nnc(-c2ccccc2)c(-c2ccccc2)n1 | 3 | 0 | 1 | 7 | 2
O=c1ncn(-c2cccc(Cl)c2)c2ccccc12 | 4 | -7 | -17 | -4 | 2
C=CCS(=O)(=O)N1CCCC(Cc2ccccc2C)(C(=O)OCC)C1 (stereo not given) | -3 | 7 | -3 | -2 | -3
O=C(CSc1n[nH]c(=O)[nH]c1=O)NC1CCCCC1 | 0 | 3 | 1 | 3 | -3
O=C(CSc1ccc(-c2cccnc2)nn1)N1CCCc2ccccc21 | 0 | . | 0 | 3 | -1
CN=c1nc(-c2ccccc2)n(-c2ccccc2)s1 | 56* | 6 | 286 | 1 | 1
COc1ccc(Cl)cc1NC(=O)CN1CCN(S(=O)(=O)N2CCOCC2)CC1 | -1 | 0 | 291* | 0 | 3
COc1ccc(OC)c(C2CC(=O)N3CN(c4cccc(Cl)c4C)CSC3=C2C#N)c1 (stereo not given) | 37* | -36 | 8 | 5 | 1
CCOc1ccc2noc3c2c1C(=O)c1ccccc1-3 | 2 | 44* | -6 | -11 | 44*
CC(N)C12CC3CC(CC(C3)C1)C2 (stereo not given) | 12 | 3 | 329*! | -5 | -6
CCN(CC)c1ccc2c(-c3ccc(S(=O)(=O)O)cc3S(=O)(=O)[O-])c3ccc(=[N+](CC)CC)cc-3oc2c1 | 4 | 27* | -23 | -56 | 150*
Cc1ccc(S(=O)(=O)Cc2ccc([N+](=O)[O-])cc2)cc1 | -5 | 0 | i | 0 | 16*
CC1(C)S[C@@H]2[C@H](NC(=O)C(C(=O)O)c3ccccc3)C(=O)N2[C@H]1C(=O)O (stereo not given in full) | . | 5 | -28 | 4 | 27*
CCOC(=O)c1ccccc1NC(=O)Cc1ccccc1OC | 1 | 0 | 391* | -1 | -1
CCOC(=O)C1CCN(Cc2cc(Cl)c3ccccc3c2O)CC1 | -11 | 3 | 93 | -4 | 2
